In PubChem BioAssay (NCI) one finds growth data, which are given here for eleven compounds.

Each structure is given as a SMILES string. The panel holds about 83,000 compounds, 20% with a hit somewhere; the sample as a whole holds those more often.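 Each cell line was grown in a 96-well plate and treated with one concentration of compound for 48 hours. Values below 10 were considered active.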 Values without a mark were called inactive. Active and inactive are the calls of the source.

The test relates to SW-620 colon. Nature of the test: NCI-60 one-dose screen, 48 h (100 = growth as untreated, 0 = no growth, -100 = all killed). Conditions: 10 µM unless noted.
As to `C#C[C@]1(O)CC[C@H]2[C@@H]3CC=C4c5sc(NCc6ccccc6)nc5CC[C@]4(C)[C@H]3CC[C@@]21C`, the growth is 52.7%.
As for `Clc1ccc(CSc2nnc(-c3ccc(Cl)cc3)n2-c2ccccc2)cc1`, the growth is 91.6%.
Consider `Cc1ccc(C(=O)CSc2nc3ccccc3c(=O)n2C)cc1`, for which the growth was 99.2%.
In the case of `CCn1c2ccc(/C=N/N(C)S(=O)(=O)CCN(C)C)cc2c2cc(/C=N/N(C)S(=O)(=O)CCN(C)C)ccc21` it was 30.6%.
With `CN1CCN(c2ccc(Nc3nc(NCCCNS(=O)(=O)c4ccc(Cl)cc4)c4sccc4n3)cc2)CC1`, the growth was 20.7%.
For the compound `CCCCCCCCCCCC(=O)NC(C)(C)C(=O)N1CCCC1C(=O)NC(C)(C)C(=O)NC(C)(C)C(=O)N1CCCC1C(=O)NC(C)(C)C(=O)NC(C)(C)C(=O)N1CCCC1C(=O)NC(C)C(=O)NCCC(=O)NC(C)C(=O)NC(C)(C)C(=O)NC(C)(C)C(=O)NC(C)(C)C(=O)NCCC(=O)NC(C)(C)C(=O)NC(C)(C)C(=O)NC(C)(C)C(=O)NC(C)C(=O)NCCC(=O)O` (stereo unspecified), the growth is -92.3% (active).
As to `O=C(CCCCCCN1CC(=O)N2[C@@H](c3ccc(Cl)s3)c3[nH]c4ccccc4c3C[C@H]2C1=O)NO`, the growth was 33.2%.
As for `Clc1cccc(/C=N/Nc2nc(N/N=C/c3cccc(Cl)c3)nc(N3CCCCC3)n2)c1`, the growth is 103%.
Turning to `COc1ccc(Cn2cc(C#N)c(N)c2C(C)=O)cc1`, the growth was 111%.
For `C#Cc1nc(/C=C\CCCCCCC(=O)NO)cs1`, the growth is 23.9%.
On to `CC1(C)CC[C@]2(C(=O)O)CC[C@]3(C)C(=CC[C@@H]4[C@@]5(C)CC[C@H](NOCCCN)C(C)(C)[C@@H]5CC[C@]43C)[C@@H]2C1`, for which the growth was 83.8%.
